Laboratory results reported in PubChem BioAssay (NCI).
About 79,000 compounds went through this panel and 15% of them were active in at least one assay; those are over-represented in the sample as a whole. A number with no mark means an inactive call. Cut-off read from the data, not from the text of the source: active = growth inhibition above about 70%; inactive = the rest.

test: NCI Yeast Anticancer Drug Screen. Data for the cln2 rad14 strain (AID 165);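 note: 0% = growth equal to vehicle treated cultures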; details: S. cerevisiae cln2 rad14 strain, at 50.0 µM, stronger effect = higher value
How it was run: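 Yeast strain cln2 rad14, bearing defects in cell cycle control and DNA repair, serves as the test system; values reflect growth inhibition compared with vehicle.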

Compound | growth inhibition
c1cnc(NC(Nc2ncccn2)c2ccco2)nc1 | -21.9%
O=C(NCCNC(=O)c1cccc([N+](=O)[O-])c1O)c1cccc([N+](=O)[O-])c1O | -9%
C[N+](C)(C)CC(=O)N/N=C(/C=C/c1ccccc1)CC1OC(=O)c2ccccc21 (stereo not drawn) | 16.2%
C/C=C(/c1ccccc1)c1ccc(N(C)C)cc1 | -4.7%
O=C(O)c1c[nH]c2cc(O)ccc2c1=O | -6.5%
O=C1CC(N2CCOCC2)c2ccccc21 (stereo not drawn) | -21.1%
CCn1cnc2c(=O)n(C)c(=O)n(C)c21 | -36%
O=C(OC(=O)c1cccc(Br)c1)c1cccc(Br)c1 | 34.8%
N#CC12CCC(O)C(CC1)C2=O (stereo not drawn) | 15.2%
Cc1ccc2ccccc2[n+]1CC(=O)c1ccc2c(c1)OCO2 | 3.85%
CC(=O)Nc1ccc(Cc2[nH]c(=O)[nH]c(=O)c2Br)cc1 | -0.6%
O=C(c1ccccc1Cl)c1ccc2ccccc2c1C(=O)O | 6%
O=C1CC2CC1C1C(=O)OC(=O)C21 (stereo not drawn) | -1.6%
CCC(CC)C(=O)OC1CCCCC1C(C)C (stereo not drawn) | -13.6%
O=[N+]([O-])C1C2CCC(C2)C1c1ccccc1 (stereo not drawn) | -2.05%
CCC1=NS(=O)(=O)c2c(ncn2C)N1 | 11.3%
O=C(O)C/C(=C\c1ccccc1)C(=O)O | 4%
CC(C)(C)c1ccc(Oc2nc(Oc3ccc(C(C)(C)C)cc3)nc(Oc3ccc(C(C)(C)C)cc3)n2)cc1 | 3.8%
